Experiment in all cases: protein-binding microarray (PBM); PBM: ~300 nM protein, 6 mM HEPES pH 7.8, 80 mM KCl, 0.5 mM EDTA, 0.5 mM EGTA, 6% glycerol, 35 ng/ul poly-dIdC, 1% milk, 1 h, room temperature; Ap Aiptasia and Nv Nematostella (sea anemones) / Co Capsaspora / Aq Amphimedon (sponge) / Dm Drosophila / Hu human; RHD is the Rel homology domain; high values mean tight binding
Holding throughout (conditions): dsDNA, one strand shown

Assay [1] deals with T1, GST-Ap-NF-kB RHD (Exaiptasia pallida (Aiptasia), UniProt A0A913YAJ5 2-422).
T1 sequence: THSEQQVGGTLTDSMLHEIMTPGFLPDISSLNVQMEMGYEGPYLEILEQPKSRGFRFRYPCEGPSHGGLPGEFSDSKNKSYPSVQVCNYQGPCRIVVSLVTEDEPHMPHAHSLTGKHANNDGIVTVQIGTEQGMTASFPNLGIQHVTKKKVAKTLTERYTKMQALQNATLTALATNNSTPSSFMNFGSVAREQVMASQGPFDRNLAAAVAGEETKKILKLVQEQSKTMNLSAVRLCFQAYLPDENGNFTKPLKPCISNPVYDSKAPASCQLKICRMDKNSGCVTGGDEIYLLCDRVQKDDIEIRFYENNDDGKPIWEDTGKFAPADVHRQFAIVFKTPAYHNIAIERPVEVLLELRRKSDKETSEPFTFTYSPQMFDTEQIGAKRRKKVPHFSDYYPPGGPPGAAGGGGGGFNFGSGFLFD

Assay [2] concerns the target T2, GST-Nv-NF-kB (Cys allele) (Nematostella vectensis, UniProt E5G601 2-411).
T2 sequence: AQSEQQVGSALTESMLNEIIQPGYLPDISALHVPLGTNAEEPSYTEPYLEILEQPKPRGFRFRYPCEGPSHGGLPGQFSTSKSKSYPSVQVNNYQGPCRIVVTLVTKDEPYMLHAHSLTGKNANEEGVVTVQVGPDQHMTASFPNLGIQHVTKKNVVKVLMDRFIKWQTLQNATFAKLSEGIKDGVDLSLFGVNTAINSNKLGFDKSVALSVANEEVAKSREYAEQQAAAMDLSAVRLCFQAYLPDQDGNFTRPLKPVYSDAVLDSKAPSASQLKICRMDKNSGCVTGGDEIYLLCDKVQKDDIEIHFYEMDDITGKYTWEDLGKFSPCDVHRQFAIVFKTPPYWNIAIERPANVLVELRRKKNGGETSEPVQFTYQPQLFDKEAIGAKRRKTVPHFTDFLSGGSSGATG

The target of assay [3] is T3, GST-Nv-NF-kB (Ser allele) (Nematostella vectensis, UniProt A7UNT2 2-411).
T3 sequence: T2 sequence with Q21R, C66S, S207N, E215Q, V217A, E225K, A268E, D399E

Assay [4] deals with T4, GST-Co-NF-kB (Capsaspora owczarzaki, UniProt F1ARL5 200-546).
T4 sequence: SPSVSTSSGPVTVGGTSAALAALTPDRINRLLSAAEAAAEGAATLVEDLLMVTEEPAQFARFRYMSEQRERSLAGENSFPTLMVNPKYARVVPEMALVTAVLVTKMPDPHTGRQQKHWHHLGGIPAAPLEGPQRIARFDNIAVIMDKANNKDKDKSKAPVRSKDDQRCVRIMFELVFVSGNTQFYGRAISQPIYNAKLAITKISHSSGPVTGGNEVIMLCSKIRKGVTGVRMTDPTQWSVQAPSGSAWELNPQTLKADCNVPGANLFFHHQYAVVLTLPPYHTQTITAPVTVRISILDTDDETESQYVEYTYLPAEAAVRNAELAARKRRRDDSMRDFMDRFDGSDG

Assay [5] addresses T5, GST-Dm-Relish (Drosophila melanogaster, UniProt Q94527 99-473).
T5 sequence: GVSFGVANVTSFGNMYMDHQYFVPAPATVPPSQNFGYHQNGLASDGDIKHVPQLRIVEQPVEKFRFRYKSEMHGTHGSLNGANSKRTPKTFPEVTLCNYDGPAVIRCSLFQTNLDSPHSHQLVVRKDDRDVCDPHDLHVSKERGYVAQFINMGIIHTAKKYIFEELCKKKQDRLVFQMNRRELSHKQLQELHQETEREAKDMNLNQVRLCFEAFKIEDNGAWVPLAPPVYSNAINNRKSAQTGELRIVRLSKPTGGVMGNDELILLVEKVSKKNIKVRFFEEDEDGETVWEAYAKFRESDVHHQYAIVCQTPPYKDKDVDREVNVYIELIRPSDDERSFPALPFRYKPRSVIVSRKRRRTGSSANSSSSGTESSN

The target in assay [6] is T6, GST-Aq-NF-kB (Amphimedon queenslandica, UniProt A9Y5G7 2-389).
T6 sequence: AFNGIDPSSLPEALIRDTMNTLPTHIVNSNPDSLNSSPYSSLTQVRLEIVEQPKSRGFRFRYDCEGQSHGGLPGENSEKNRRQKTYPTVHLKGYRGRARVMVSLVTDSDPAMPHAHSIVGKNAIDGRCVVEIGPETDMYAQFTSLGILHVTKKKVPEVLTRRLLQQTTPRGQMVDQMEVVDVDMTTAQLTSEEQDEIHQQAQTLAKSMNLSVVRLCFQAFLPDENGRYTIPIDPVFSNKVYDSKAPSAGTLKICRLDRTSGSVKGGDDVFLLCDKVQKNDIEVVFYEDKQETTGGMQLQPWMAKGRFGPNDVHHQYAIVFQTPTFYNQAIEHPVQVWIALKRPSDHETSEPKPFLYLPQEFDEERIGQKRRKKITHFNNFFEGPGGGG

In assay [7] the target is GST-Hu-p50 (Homo sapiens, UniProt P19838 7-356).
Sequence of GST-Hu-p50 (P19838 7-356): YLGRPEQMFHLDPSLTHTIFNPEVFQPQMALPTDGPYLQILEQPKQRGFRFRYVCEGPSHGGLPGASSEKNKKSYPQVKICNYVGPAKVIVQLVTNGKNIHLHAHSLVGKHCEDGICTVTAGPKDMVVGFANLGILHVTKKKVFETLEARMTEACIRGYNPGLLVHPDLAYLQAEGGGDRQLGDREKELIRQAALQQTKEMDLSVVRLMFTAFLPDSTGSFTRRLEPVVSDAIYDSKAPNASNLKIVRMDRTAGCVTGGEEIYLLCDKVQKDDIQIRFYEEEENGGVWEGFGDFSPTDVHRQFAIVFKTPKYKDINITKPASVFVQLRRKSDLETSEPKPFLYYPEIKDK

Changes are numbered by the printed parent chain.

Take “CCGATTAACATCAAATTTCCCAATGATGTTAATCGGGTCTTGATTCGCTTGACGCTGCTG”: the binding signal in assay [1] turned out to be 2.25 z-score; in assay [2] it was 4.12 z-score; in assay [3] it was 3.77 z-score; in assay [4], 3.94 z-score; in assay [5] it was 2.51 z-score; in assay [6], 3.58 z-score. This sequence returned a binding signal in assay [7] of 3.39 z-score.
Take “CCGATTAACATCACGGGGGAAACTGATGTTAATCGGGTCTTGATTCGCTTGACGCTGCTG”: the binding signal came to 7.25 z-score in assay [1]; 5.82 z-score in assay [2]; 8.94 z-score in assay [3]; 12.2 z-score in assay [4]; 3.91 z-score in assay [5]; 4.97 z-score in assay [6]. For the same sequence, in assay [7], the binding signal turned out to be 6.34 z-score.
“CCGATTAACATCATGGGGGGAAATGATGTTAATCGGGTCTTGATTCGCTTGACGCTGCTG”: the binding signal worked out at 6.36 z-score in assay [1]; 6.46 z-score in assay [2]; 7.43 z-score in assay [3]; 9.84 z-score in assay [4]; 4.25 z-score in assay [5]; 5.5 z-score in assay [6]. In assay [7], the binding signal came to 6.02 z-score.
Take “CCGATTAACATCAGAATTTTCCCTGATGTTAATCGGGTCTTGATTCGCTTGACGCTGCTG”: the binding signal in assay [1] is 4.45 z-score; in assay [2], 7.42 z-score; in assay [3] it was 7.41 z-score; in assay [4], 5.08 z-score; in assay [5], 2.3 z-score; in assay [6], 6.44 z-score. Also, the binding signal in assay [7] is 5.01 z-score.
Regarding “CCGATTAACATCAATATAACCCCTGATGTTAATCGGGTCTTGATTCGCTTGACGCTGCTG”, the binding signal came to 3.99 z-score in assay [1]; 2.48 z-score in assay [2]; 2.08 z-score in assay [3]; 2.11 z-score in assay [4]; 2.05 z-score in assay [5]; 2.37 z-score in assay [6]. Moreover, the binding signal in assay [7] was determined as 2.73 z-score.
Regarding “CCGATTAACATCAGGAAAGCACCTGATGTTAATCGGGTCTTGATTCGCTTGACGCTGCTG”, the binding signal in assay [1] is 2.85 z-score; in assay [2] it was 4.19 z-score; in assay [3], 2.69 z-score; in assay [5] it was 6.13 z-score; in assay [6], 5.89 z-score; in assay [7] it was 4.74 z-score.
Turning to “CCGATTAACATCAGGGGCTTTACTGATGTTAATCGGGTCTTGATTCGCTTGACGCTGCTG”, the binding signal came to 4.24 z-score in assay [1]; 5.11 z-score in assay [2]; 3.48 z-score in assay [3]; 7.41 z-score in assay [5]; 5.73 z-score in assay [6]; 4.83 z-score in assay [7].
“CCGATTAACATCAATCCTCCCCCTGATGTTAATCGGGTCTTGATTCGCTTGACGCTGCTG”: the binding signal in assay [1] was found to be 5.52 z-score; in assay [2], 4.44 z-score; in assay [3], 5.85 z-score; in assay [4], 8.24 z-score; in assay [5], 2.9 z-score; in assay [6] it was 4.98 z-score. In addition, in assay [7], the binding signal turned out to be 4.83 z-score.
With “CCGATTAACATCAGGAAGGTCCCTGATGTTAATCGGGTCTTGATTCGCTTGACGCTGCTG”, the binding signal in assay [1] came out at 3.51 z-score; in assay [2], 2.97 z-score; in assay [3] it was 1.09 z-score; in assay [5] it was 1.64 z-score; in assay [6] it was 5.37 z-score; in assay [7], 2.52 z-score.
Turning to “CCGATTAACATCAGGAAGCCCCATGATGTTAATCGGGTCTTGATTCGCTTGACGCTGCTG”, the binding signal in assay [1] turned out to be 4.01 z-score; in assay [2], 4.13 z-score; in assay [3], 2.15 z-score; in assay [5] it was 5.38 z-score; in assay [6], 4.02 z-score; in assay [7] it was 3.77 z-score.
Consider “CCGATTAACATCAAGGGGTTTCCTGATGTTAATCGGGTCTTGATTCGCTTGACGCTGCTG”, for which the binding signal in assay [1] amounted to 6.93 z-score; in assay [2] it was 5.76 z-score; in assay [3], 4.08 z-score; in assay [5], 7.98 z-score; in assay [6], 6.62 z-score; in assay [7], 5.36 z-score.
Regarding “CCGATTAACATCAAAAAGCCCCTTGATGTTAATCGGGTCTTGATTCGCTTGACGCTGCTG”, the binding signal in assay [1] was 7.33 z-score; in assay [2], 9.57 z-score; in assay [3], 7.49 z-score; in assay [5], 8.7 z-score; in assay [6], 7.9 z-score; in assay [7], 6.72 z-score.
